Test results reported in PubChem BioAssay (NCATS).
Results filed as inconclusive are left out. Activity calls are given as the source filed them. The call rests on the fitted dose curve; in most records, active means well fitted curve in the direction sought with a large enough effect; inconclusive means small, poorly fitted or top-dose-only effect, or another doubt; inactive means no such curve, though single readings can be large; an effect the other way counts as inactive or inconclusive. Non-standard residues stand in square brackets, D forms with d. Residues, ends and D or L forms follow the SMILES beside them. *: point of attachment. Nva = CCC[C@H](N)C(=O)O; Cbz = O=C(OCc1ccccc1)*

How the values were obtained:
[1] = qHTS of pediatric cancer cell lines to identify multiple opportunities for drug repurposing: Primary screen for SJ-GBM2 cells (AID 1347091); conditions: SJ-GBM2 viability, CellTiter-Glo luminescence, 48 h; series mostly up to 46 µM
Summary of the method: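 Viability measured as metabolically active cells via CellTiter-Glo luminescence following 48 hours of compound exposure, 11-point dilutions in confirmatory testing. 500-1,000 cells/well plated 5 hours before dosing; controls were DMSO and 2.3 µM bortezomib.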

[2] = qHTS of pediatric cancer cell lines to identify multiple opportunities for drug repurposing: Primary screen for A673 cells (AID 1347092); conditions: A673 Ewing sarcoma viability, CellTiter-Glo ATP luminescence, 48 h; series mostly up to 46 µM; further: nearly all actives have a fitted effect of over 45% in size
Summary of the method: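 Cells are plated, rested 5 h, dosed by pintool, incubated 48 h, then lysed with CellTiter-Glo and read by luminescence. DMSO is the neutral control; bortezomib at 2.3 uM final is the positive control.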

[3] = qHTS of pediatric cancer cell lines to identify multiple opportunities for drug repurposing: Primary screen for SK-N-MC cells (AID 1347093); conditions: SK-N-MC viability, CellTiter-Glo luminescence, 48 h; series mostly up to 46 µM
Summary of the method: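 Metabolically active cells were quantified by ATP-dependent luminescence (CellTiter-Glo, 15 min at room temperature) following 48 h treatment. Cells had been plated at 500-1,000 per well and settled for 5 h beforehand.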

[4] = qHTS of pediatric cancer cell lines to identify multiple opportunities for drug repurposing: Primary screen for BT-37 cells (AID 1347094); conditions: BT-37 viability, CellTiter-Glo luminescence, 48 h; series mostly up to 57.3 µM
Summary of the method: (§1)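 Following a 5-hour attachment period, cells at 500-1,000/well received compounds and were cultured for 48 hours. CellTiter-Glo was added and luminescence read to estimate viable, metabolically active cells.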

[5] = qHTS of pediatric cancer cell lines to identify multiple opportunities for drug repurposing: Primary screen for NB-EBc1 cells (AID 1347095); conditions: NB-EBc1 neuroblastoma viability, CellTiter-Glo luminescence, 48 h; series mostly up to 46 µM
Summary of the method: as §1

[6] = qHTS of pediatric cancer cell lines to identify multiple opportunities for drug repurposing: Primary screen for U-2 OS cells (AID 1347096); conditions: U-2 OS viability, CellTiter-Glo luminescence, 48 h; series mostly up to 46 µM; further: nearly all actives have a fitted effect of over 50% in size
Summary of the method: (§2)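 Viability after 48 h compound treatment at 37C, 500-1,000 cells/well, read as ATP luminescence with CellTiter-Glo. Primary screens used 11-point (MIPE, 0.78 nM-46 µM) or 8-point (NPC, 0.59 nM-46 µM) final concentrations; follow-up screens used 11-point dilutions.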

[7] = qHTS of pediatric cancer cell lines to identify multiple opportunities for drug repurposing: Primary screen for Saos-2 cells (AID 1347097); conditions: Saos-2 viability, CellTiter-Glo ATP luminescence, 48 h; series mostly up to 46 µM; further: nearly all actives have a fitted effect of over 40% in size
Summary of the method: as §1

[8] = qHTS of pediatric cancer cell lines to identify multiple opportunities for drug repurposing: Primary screen for SK-N-SH cells (AID 1347098); conditions: SK-N-SH viability, CellTiter-Glo luminescence, 48 h; series mostly up to 57 µM; further: nearly all actives have a fitted effect of over 65% in size
Summary of the method: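 Cells (500-1,000/well) rested 5 h, then received compounds for 48 h; metabolically active cells were measured by CellTiter-Glo luminescence. Final concentrations spanned up to 46 µM (MIPE, 11-point) or 0.59 nM-46 µM (NPC, 8-point) in primary screens, 11-point in follow-ups.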

[9] = qHTS of pediatric cancer cell lines to identify multiple opportunities for drug repurposing: Primary screen for NB1643 cells (AID 1347099); conditions: NB1643 neuroblastoma viability, CellTiter-Glo luminescence, 48 h; series mostly up to 46 µM; further: nearly all actives have a fitted effect of over 50% in size
Summary of the method: as §1

[10] = qHTS of pediatric cancer cell lines to identify multiple opportunities for drug repurposing: Primary screen for LAN-5 cells (AID 1347100); conditions: LAN-5 neuroblastoma viability, CellTiter-Glo luminescence, 48 h; series mostly up to 46 µM
Summary of the method: as §2

Measured: Potency
Potency means the concentration at half of the fitted maximal effect.

CCC[C@@H](C=O)NC(=O)[C@H](CC(C)C)NC(=O)[C@H](CC(C)C)NC(=O)OCc1ccccc1 (Cbz-Leu-Leu-[Nva]-aldehyde)
active: [1] 0.296 µM | [2] 0.59 µM | [3] 105 nM | [4] 1.22 µM | [5] 372 nM | [6] 2.35 µM | [7] 1.18 µM | [8] 1.36 µM | [9] 0.469 µM | [10] 0.935 µM

CN[C@@H]1C[C@H]2O[C@@](C)([C@H]1OC)n1c3ccccc3c3c4c(c5c6ccccc6n2c5c31)C(=O)N[C@H]4O
active: [1] 0.118 µM | [2] 0.296 µM | [3] 37.2 nM | [4] 6.85 µM | [5] 166 nM | [6] 2.96 µM | [7] 0.235 µM | [8] 0.607 µM | [9] 0.526 µM | [10] 1.32 µM

CNC(=O)c1ccc(Nc2cc(Nc3ccccc3S(=O)(=O)C(C)C)c3cc[nH]c3n2)nc1
active: [1] 1.05 µM | [2] 2.35 µM | [3] 743 nM | [4] 7.69 µM | [5] 1480 nM | [6] 18.7 µM | [7] 1.66 µM | [8] 4.82 µM | [9] 5.26 µM | [10] 0.0935 µM

O=C1NC(=O)C(=Cc2ccc3nccc(-c4ccncc4)c3c2)S1
active: [1] 0.0935 µM | [2] 0.187 µM | [3] 16.6 nM | [4] 0.432 µM | [5] 118 nM | [6] 1.87 µM | [7] 0.372 µM | [8] 1.36 µM | [9] 1.32 µM | [10] 0.743 µM

C[C@H](NCc1ccc(OCc2cccc(F)c2)cc1)C(N)=O
active: [1] 10.5 µM | [2] 5.9 µM | [3] 2640 nM | [4] 19.3 µM | [5] 10500 nM | [6] 18.7 µM | [7] 16.6 µM | [8] 30.4 µM | [9] 14.8 µM | [10] 7.43 µM

CC(C)(N)c1ccc(-c2nc3ccccc3nc2-c2ccccc2)cc1
inactive: [6]
active: [1] 23.5 µM | [2] 5.9 µM | [3] 4690 nM | [4] 15.3 µM | [5] 18700 nM | [7] 1.05 µM | [8] 21.5 µM | [9] 23.5 µM | [10] 13.2 µM

C[C@@H]1CC[C@@]2(OC1)OC1CC3C4CC=C5CC(O)CCC5(C)C4CCC3(C)C1[C@@H]2C (stereo partly specified)
inactive: all assays above

CC(C)C[C@H](NC(=O)CNC(=O)c1cc(Cl)ccc1Cl)B1OC(=O)CC(CC(=O)O)(C(=O)O)O1 (stereo partly specified)
active: [1] 0.148 µM | [2] 0.0118 µM | [3] 83.3 nM | [4] 0.344 µM | [5] 469 nM | [6] 0.743 µM | [7] 0.372 µM | [8] 0.215 µM | [9] 0.372 µM

COc1ccc(Nc2cc(-c3cnc(N)nc3)nc(N3CCOCC3)n2)cn1
active: [1] 4.18 µM | [2] 5.9 µM | [3] 372 nM | [4] 13.7 µM | [5] 2960 nM | [6] 14.8 µM | [7] 1.18 µM | [8] 7.64 µM | [9] 2.96 µM | [10] 4.18 µM

N#Cc1cc(NC(=O)Nc2nnc(-c3ccncc3)s2)ccc1-c1cn[nH]c1
not listed: [8] | [9]
inactive: all other assays above

C[C@H](CCC(=O)O)[C@H]1CC[C@H]2[C@@H]3[C@H](O)C[C@@H]4C[C@H](O)CC[C@]4(C)[C@@H]3CC[C@]12C
not listed: [9]
inactive: all other assays above

O=C(CN1C(=O)C2(CCCC2)NC[C@H]1c1cc(F)cc(F)c1)Nc1ccc2c(c1)C[C@@]1(C2)C(=O)Nc2ncccc21
inactive: all assays above

O=c1c(O)c(-c2ccc(O)c(O)c2)oc2cc(O)ccc12
inactive: [6]
active: [1] 18.7 µM | [2] 29.6 µM | [3] 20900 nM | [4] 24.3 µM | [5] 23500 nM | [7] 16.6 µM | [8] 27.1 µM | [10] 16.6 µM

Nc1ccc(C(=O)Nc2cccc(-c3nc(N4CCOCC4)c4oc5ncccc5c4n3)c2)cn1
active: [1] 3.72 µM | [2] 14.8 µM | [3] 1180 nM | [4] 13.7 µM | [5] 2350 nM | [6] 18.7 µM | [7] 8.33 µM | [9] 2.35 µM | [10] 6.62 µM

c1cc(N[C@@H]2CCNC2)nc(-c2cnc3ccc(-c4cn[nH]c4)cn23)c1
active: [1] 16.6 µM | [2] 2.96 µM | [3] 4690 nM | [4] 19.3 µM | [7] 18.7 µM | [8] 24.1 µM | [10] 11.8 µM
inactive: [5] | [6]

O=C1c2c(O)cccc2[C@@H]([C@@H]2O[C@H](CO)[C@@H](O)[C@H](O)[C@H]2O)c2cc(CO)cc(O)c21
active: [3] 11800 nM
not listed: [9]
inactive: all other assays above

COc1cccc2c1C(=O)c1c(O)c3c(c(O)c1C2=O)C[C@@](O)(C(=O)CO)C[C@@H]3O[C@H]1C[C@H](N)[C@H](OC2CCCCO2)[C@H](C)O1 (stereo partly specified)
inactive: [6] | [7] | [8]
active: [1] 1.18 µM | [2] 2.35 µM | [3] 833 nM | [4] 1.93 µM | [5] 296 nM | [10] 0.469 µM

O=c1[nH]c(=O)n([C@H]2C[C@@H](O)[C@@H](CO)O2)cc1C=CBr
not listed: [8]
inactive: all other assays above

Cn1cc(C[C@@H](N)C(=O)O)c2ccccc21
inactive: all assays above

COC1=C(OC)C(=O)C(CC=C(C)CCC=C(C)CCC=C(C)CCC=C(C)CCC=C(C)CCC=C(C)CCC=C(C)CCC=C(C)CCC=C(C)CCC=C(C)C)=C(C)C1=O
inactive: all assays above

O=[N+]([O-])c1cn2c(n1)OC[C@@H](OCc1ccc(OC(F)(F)F)cc1)C2
not listed: [8]
inactive: all other assays above

C[C@H]1COc2c(N3CCN(C)CC3)c(F)cc3c(=O)c(C(=O)O)cn1c23
inactive: all assays above

CC(C=CC(=O)NO)=C[C@@H](C)C(=O)c1ccc(N(C)C)cc1
active: [1] 1.87 µM | [2] 0.59 µM | [3] 264 nM | [4] 1.22 µM | [5] 418 nM | [6] 1.48 µM | [7] 0.935 µM | [8] 2.71 µM | [9] 0.935 µM | [10] 0.59 µM

C[C@H](CCC(=O)O)[C@H]1CCC2C3C[C@H](O)[C@@H]4C[C@H](O)CC[C@]4(C)C3CC[C@@]21C (stereo partly specified)
not listed: [9]
inactive: all other assays above

COc1ccc2cc([S+]([O-])Cc3ncc(C)c(OC)c3C)nc2c1
inactive: all assays above

CCN(CC)Cc1ccc2cc(COC(=O)Nc3ccc(C(=O)NO)cc3)ccc2c1
active: [1] 0.743 µM | [2] 1.48 µM | [3] 833 nM | [4] 1.93 µM | [5] 833 nM | [6] 3.72 µM | [7] 0.935 µM | [8] 1.52 µM | [9] 1.18 µM | [10] 0.526 µM

CC(=O)O[C@H]1C[C@@H]2CC[C@H]3[C@H]4C[C@H]([N+]5(C)CCCCC5)[C@@H](OC(C)=O)[C@@]4(C)CC[C@@H]3[C@@]2(C)C[C@H]1[N+]1(C)CCCCC1
not listed: [9]
inactive: all other assays above

C[C@@H](Cc1cc2c(c(C(N)=O)c1)N(CCCO)CC2)NCCOc1ccccc1OCC(F)(F)F
not listed: [9]
inactive: all other assays above

COC1=C2C[C@@H](C)C[C@H](OC)[C@@H](O)[C@@H](C)C=C(C)[C@H](OC(N)=O)[C@@H](OC)C=CC=C(C)C(=O)NC(=CC1=O)C2=O
active: [1] 0.743 µM | [2] 4.69 µM | [3] 1050 nM | [4] 4.32 µM | [5] 743 nM | [8] 2.41 µM | [9] 4.18 µM | [10] 8.33 µM
inactive: [6] | [7]

CC(C)C[C@H](NC(=O)[C@@H](NC(=O)c1cccc(-c2ccccc2)n1)[C@@H](C)O)B(O)O
active: [1] 0.0418 µM | [2] 0.187 µM | [3] 23.5 nM | [4] 0.0968 µM | [5] 83.3 nM | [6] 0.148 µM | [7] 5.9 µM | [8] 0.0607 µM | [9] 0.0743 µM | [10] 0.0332 µM
